According to PubChem BioAssay:
Active and inactive are the calls of the source. Unless noted, how the calls were made is not given here.

Legend:
[1] = resazurin metabolic signal in HepG2 cells – cell-based, resazurin fluorescence, 24 h, PK04 Diversity Set, profiling panel (AID 1172); conditions: HepG2 viability, higher = more signal
[2] = budding yeast growth changes without added modifier – OD600, strain BY4716, 24 h, basal condition, primary screen (AID 1173); conditions: S. cerevisiae BY4716 growth, OD600, 24 h; higher = more signal, called active from +8 up or from −8 down
[3] = viability profiling in MM1S myeloma cells – cell-based, resazurin fluorescence, basal, 24 h, PK04 Diversity Set, profiling panel (AID 1174); conditions: higher = more signal, called active from +8 up or from −8 down;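 further: MM1S multiple myeloma cell line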
[4] = molecular target: Dihydroorotate dehydrogenase (quinone), mitochondrial (Plasmodium falciparum (isolate 3D7)) (UniProt Q08210); test: inhibition of P. falciparum DHODH – biochemical, C-terminal His tag, absorbance 600 nm, primary screen (AID 1175); conditions: PfDHODH enzyme, DCIP absorbance 600 nm; higher = more signal, called active from +8 up or from −8 down;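 further: recombinant parasite enzyme with a five histidine tag at its C terminus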
[5] = inhibition of PAO1 biofilm formation – strain PAO1, LB-PBS medium, absorbance 600 nm, primary screen (AID 1176); conditions: P. aeruginosa PAO1 growth/biofilm, A600, 12 h; higher = more signal
[6] = growth modulation of vineyard yeast isolate – strain RM11-1a, OD600, basal, 24 h, primary screen (AID 1177);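 further: cultures grown under basal conditions with no added stressor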; conditions: S. cerevisiae RM11-1a growth, OD600, 24 h; higher = more signal, called active from +8 up or from −8 down
[7] = growth of efflux-deficient E. coli DRC39 – strain DRC39, OD650, 24 h, E. coli filamentation inducers, primary screen (AID 1178);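 further: growth measured as culture turbidity by optical density at 650 nm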; conditions: E. coli DRC39 acrAB, higher = more signal, called active from +8 up or from −8 down
[8] = growth of efflux-deficient E. coli DRC39 – strain DRC39, OD650, 48 h, E. coli filamentation inducers, primary screen (AID 1179);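 further: screen aims at cell division blockers that make cells filament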; conditions: E. coli DRC39 delta-acrAB growth, higher = more signal, called active from +8 up or from −8 down
[9] = viability profiling in RPMI8226 myeloma cells – cell-based, resazurin fluorescence, basal, 24 h, PK04 Diversity Set, profiling panel (AID 1180); conditions: higher = more signal;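 further: RPMI8826 multiple myeloma cell line at 5000 cells per well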
[10] = molecular target: E3 ubiquitin-protein ligase XIAP (Homo sapiens) (UniProt P98170); test: small molecules binding XIAP protein – biophysical, small-molecule microarray, fluorescence 635 nm, primary screen (AID 1181); conditions: higher = more signal;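 further: score merges 667 nm emission and signal to noise over triplicate slides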
[11] = tested on: XIP peptide (Xip251-270) binding; test: XIP fragment 251-270 binding compounds – biochemical, small-molecule microarray, fluorescence 635/667 nm, 0.1 µg/mL protein, primary screen (AID 1182); conditions: fluorescent protein binding, 635 nm, higher = more signal, called active from +8 up or from −8 down
[12] = tested on: XIP peptide (Xip251-270); test: compounds binding XIP fragment 251-270 – biochemical, small-molecule microarray, fluorescence 635/667 nm, 0.5 µg/mL protein, primary screen (AID 1183); conditions: fluorescence 635 nm, higher = more signal
[13] = blood-stage malaria parasite viability loss – strain 3D7, DAPI fluorescence, 100 nL, primary screen (AID 1184);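 further: parasites grown inside human red blood cells in medium with human serum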; conditions: P. falciparum 3D7 growth, 3 d, higher = more signal
[14] = molecular target: Homeobox protein Hox-A13 (Mus musculus) (UniProt Q62424); test: disruptors of Hoxa13 oligonucleotide interaction – biochemical, fluorescence polarization, labeled oligonucleotide, primary screen (AID 1185); conditions: Hoxa13:DNA binding, 15 min, higher = more signal, called active from +8 up or from −8 down
[15] = blockers of DNA damage checkpoint Chk1 activation – imaging, HeLa, hydroxyurea, phospho-Chk1 antibody, percent positive cells, primary screen (AID 1186); conditions: hydroxyurea-induced phospho-Chk1 immunofluorescence imaging, higher = more signal
[16] = blockers of DNA damage checkpoint Chk1 activation – imaging, HeLa, hydroxyurea, phospho-Chk1 nuclear intensity, primary screen (AID 1187); conditions: hydroxyurea-induced phospho-Chk1 immunofluorescence imaging, higher = more signal

Sequence of E3 ubiquitin-protein ligase XIAP (Homo sapiens) (P98170 whole entry, looked up, the tested form may be a part): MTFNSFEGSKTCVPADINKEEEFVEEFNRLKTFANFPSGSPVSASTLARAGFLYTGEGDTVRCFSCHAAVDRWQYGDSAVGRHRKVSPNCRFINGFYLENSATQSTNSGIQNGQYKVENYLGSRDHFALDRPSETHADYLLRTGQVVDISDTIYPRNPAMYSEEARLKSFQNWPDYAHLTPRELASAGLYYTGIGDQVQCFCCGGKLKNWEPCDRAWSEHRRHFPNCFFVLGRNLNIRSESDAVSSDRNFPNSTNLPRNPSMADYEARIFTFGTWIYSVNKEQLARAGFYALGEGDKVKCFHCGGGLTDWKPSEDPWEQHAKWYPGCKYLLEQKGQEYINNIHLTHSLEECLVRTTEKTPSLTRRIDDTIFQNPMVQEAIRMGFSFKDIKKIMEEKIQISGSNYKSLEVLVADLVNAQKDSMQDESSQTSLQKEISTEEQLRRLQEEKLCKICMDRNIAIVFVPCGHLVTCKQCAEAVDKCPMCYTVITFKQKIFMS
Sequence of Dihydroorotate dehydrogenase (quinone), mitochondrial (Plasmodium falciparum (isolate 3D7)) (Q08210 whole entry, looked up): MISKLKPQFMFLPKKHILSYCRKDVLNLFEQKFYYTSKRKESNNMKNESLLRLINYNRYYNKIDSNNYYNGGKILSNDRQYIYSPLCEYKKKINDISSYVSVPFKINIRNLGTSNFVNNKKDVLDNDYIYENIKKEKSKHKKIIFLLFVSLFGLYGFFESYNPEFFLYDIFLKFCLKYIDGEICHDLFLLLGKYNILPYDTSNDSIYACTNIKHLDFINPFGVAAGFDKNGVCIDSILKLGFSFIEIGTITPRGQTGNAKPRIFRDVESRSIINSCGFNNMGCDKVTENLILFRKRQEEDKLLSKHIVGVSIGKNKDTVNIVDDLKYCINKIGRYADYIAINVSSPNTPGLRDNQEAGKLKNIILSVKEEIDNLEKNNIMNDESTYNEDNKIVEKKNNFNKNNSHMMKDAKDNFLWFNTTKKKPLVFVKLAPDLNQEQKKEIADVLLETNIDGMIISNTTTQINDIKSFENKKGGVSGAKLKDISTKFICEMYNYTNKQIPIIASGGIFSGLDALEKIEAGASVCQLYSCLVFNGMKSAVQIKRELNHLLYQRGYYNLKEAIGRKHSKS
Sequence of Homeobox protein Hox-A13 (Mus musculus) (Q62424 whole entry, looked up): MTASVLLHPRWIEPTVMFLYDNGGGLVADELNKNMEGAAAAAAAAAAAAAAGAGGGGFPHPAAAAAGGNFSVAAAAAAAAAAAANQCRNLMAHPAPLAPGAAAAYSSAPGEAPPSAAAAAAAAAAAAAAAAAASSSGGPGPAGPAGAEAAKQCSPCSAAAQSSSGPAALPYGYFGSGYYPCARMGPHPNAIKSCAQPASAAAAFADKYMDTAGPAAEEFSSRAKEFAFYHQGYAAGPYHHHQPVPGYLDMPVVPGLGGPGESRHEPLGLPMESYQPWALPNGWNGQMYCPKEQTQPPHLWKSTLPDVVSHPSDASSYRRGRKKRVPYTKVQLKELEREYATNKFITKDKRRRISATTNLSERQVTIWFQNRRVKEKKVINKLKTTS

Structure (SMILES)	z-score [1]	z-score [2]	z-score [3]	composite z-score [4]	z-score [5]	z-score [6]	z-score [7]	z-score [8]	z-score [9]	composite z-score [10]	composite z-score [11]	composite z-score [12]	z-score [13]	z-score [14]	z-score [15]	z-score [16]
O=C1O[C@H](c2ccccc2)[C@H](c2ccccc2)N2[C@H]1[C@@H](C(=O)O)[C@]1(C(=O)Nc3ccc(C#CC4=CCCCC4)cc31)[C@H]2c1ccccc1OCCO	-1.19	-1.17 (inactive)	-5.12 (inactive)	-6.35 (inactive)	2.36 (inactive)	1.73 (inactive)	-0.0532 (inactive)	0.0958 (inactive)	-6.63	-0.102	0.746 (inactive)	0.745	-1.86	-2.65 (inactive)	0.144 (inactive)	-0.0653 (inactive)
COc1ccc(CCNC(=O)[C@@]2(C)c3ccccc3C(=O)N(Cc3cc(F)cc(C(F)(F)F)c3)[C@H]2c2ccc(CO)cc2)cc1	-0.469	-0.513 (inactive)	1.02 (inactive)	0.917 (inactive)	0.593 (inactive)	1.1 (inactive)	0.568 (inactive)	0.453 (inactive)	0.652	0.003	0.17 (inactive)	0.464	-1.49	-4.2 (inactive)	0.027 (inactive)	0.116 (inactive)
COCCOC(=O)N1C(=O)[C@@]2(c3cc(C#CC4=CCCCC4)ccc31)[C@H](C(=O)Nc1nc3ccccc3s1)[C@H]1C(=O)O[C@H](c3ccccc3)[C@H](c3ccccc3)N1[C@@H]2c1ccc(OCCO)cc1	0.366	1.05 (inactive)	0.295 (inactive)	0.0498 (inactive)	4.33 (inactive)	2.51 (inactive)	-1.26 (inactive)	-2.09 (inactive)	-0.0984	-0.106	-0.555 (inactive)	0.467	-1.52	3.78 (inactive)	-0.0093 (inactive)	0.303 (inactive)
CCN(CC)c1ccc(N2CC=CC34O[C@@H]5/C=C\CCC(C)OC(=O)C5[C@H]3C(=O)N(C(CO)C(C)C)[C@@H]4C2=O)cc1 (some centres undefined)	-0.364	0.0948 (inactive)	0.509 (inactive)	-2.68 (inactive)	-0.525 (inactive)	-0.185 (inactive)	0.496 (inactive)	0.767 (inactive)	0.259	0.0049	0.0003 (inactive)	-0.431	-0.214	-6.03 (inactive)	0.0858 (inactive)	0.0174 (inactive)
COCCOC(=O)N1C(=O)[C@@]2(c3cc(C#CCCO)ccc31)[C@H](C(=O)Nc1nc3ccccc3s1)[C@H]1C(=O)O[C@H](c3ccccc3)[C@H](c3ccccc3)N1[C@@H]2c1ccc(OCCO)cc1	1.04	1.96 (inactive)	-0.922 (inactive)	-0.944 (inactive)	2.84 (inactive)	2.33 (inactive)	0.348 (inactive)	0.215 (inactive)	-1.66	0.154	0.886 (inactive)	0.744	-1.12	0.518 (inactive)	-0.502 (inactive)	-0.558 (inactive)
C=CCNC(=O)[C@H]1[C@@H]2C(=O)O[C@@H](c3ccccc3)[C@@H](c3ccccc3)N2[C@@H](c2ccc(OCCO)cc2)[C@]12C(=O)N(C(=O)OCCOC)c1ccccc12	-0.732	1.41 (inactive)	-0.738 (inactive)	1.17 (inactive)	1.11 (inactive)	2.32 (inactive)	-0.595 (inactive)	-1.27 (inactive)	-0.0749	-0.0969	0.95 (inactive)	0.846	-1.63	-4.21 (inactive)	-0.105 (inactive)	-0.0934 (inactive)
CC(C)(C)OC(=O)CC[C@]1(C(=O)NCC(O)CO)COC(c2ccc(OCCCO)cc2)=N1 (some centres undefined)	0.245	0.525 (inactive)	0.198 (inactive)	0.563 (inactive)	0.826 (inactive)	1.51 (inactive)	0.116 (inactive)	0.0752 (inactive)	0.467	-0.181	0.273 (inactive)	0.151	-0.104	-3.95 (inactive)	0.505 (inactive)	0.437 (inactive)
C=CCN1C(=O)[C@]2(O[C@H](CCO)[C@@H]([Si](C)(C)c3ccc(OC)cc3)[C@@H]2C)c2cc(N3CCCCC3=O)ccc21	-3.6	1.22 (inactive)	-5.89 (inactive)	-1.45 (inactive)	-0.577 (inactive)	2.97 (inactive)	0.575 (inactive)	-0.648 (inactive)	-6.02	-0.258	0.238 (inactive)	0.732	-2.66	-6.28 (inactive)	-0.147 (inactive)	-0.56 (inactive)
COc1ccc([Si](C)(C)[C@@H]2[C@@H](CC(=O)N3Cc4ccccc4C[C@H]3CO)O[C@]3(C(=O)N(C)c4c(Br)cc(C)cc43)[C@H]2C)cc1	-2.26	-1.5 (inactive)	-6.01 (inactive)	0.961 (inactive)	1.85 (inactive)	1.7 (inactive)	1.34 (inactive)	1.01 (inactive)	-5.76	-0.089	-0.223 (inactive)	0.565	-2.35	-4.06 (inactive)	-0.79 (inactive)	-0.12 (inactive)
